From PubChem BioAssay (NCI)
The panel holds about 79,000 compounds, 15% with a hit somewhere; the sample as a whole holds those more often. The source made the active and inactive calls. Cut-off read from the data, not from the text of the source: active = growth inhibition above about 70%; inactive = the rest.

What was measured:
[1] = NCI Yeast Anticancer Drug Screen. Data for the rad50 strain (AID 155);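 note: 0% = growth of vehicle-only cultures of the same strain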; conditions: S. cerevisiae rad50 strain growth inhibition, hits give high values
Method in brief: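 Relative growth inhibition (compound vs vehicle) was measured in yeast with a defined repair-gene alteration.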

[2] = NCI Yeast Anticancer Drug Screen. Data for the mec2-1 strain (AID 157); conditions: S. cerevisiae mec2-1 strain, hits give high values
Method in brief: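 Cells of the genetically defined mec2-1 yeast strain are incubated with test compound. Inhibition of growth is calculated against vehicle-treated controls.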

[3] = NCI Yeast Anticancer Drug Screen. Data for the sgs1 mgt1 strain (AID 161);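 note: 0% = growth of cultures given vehicle only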; conditions: S. cerevisiae sgs1 mgt1 strain, hits give high values
Method in brief: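 Test agents were incubated with a DNA-repair-mutant yeast strain. Growth was then read and compared against vehicle-treated controls.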

[4] = NCI Yeast Anticancer Drug Screen. Data for the cln2 rad14 strain (AID 165);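 note: 0% = growth equal to vehicle treated cultures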; conditions: S. cerevisiae cln2 rad14 strain, hits give high values
Method in brief: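 The screen exposed genetically defined yeast (cln2 rad14) to test compounds and scored growth inhibition relative to vehicle-treated controls.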

[5] = NCI Yeast Anticancer Drug Screen. Data for the bub3 strain (AID 167); conditions: S. cerevisiae bub3 mutant strain, hits give high values
Method in brief: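 Screening used yeast with an engineered genetic alteration affecting cell cycle control. Compound-exposed cultures were compared with vehicle cultures, and reduced growth was taken as inhibition.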

[6] = NCI Yeast Anticancer Drug Screen. Data for the mlh1 rad18 strain (AID 175); conditions: S. cerevisiae mlh1 rad18 strain growth inhibition, hits give high values
Method in brief: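 Compound-treated yeast growth, normalised to vehicle controls. Strain bears defined DNA repair mutations.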

[7] = at 5.0 µM (retest, dose inferred, filed as 0.5)
[8] = at 50.0 µM (retest, dose inferred, filed as 5.0)

Measured: growth inhibition

C/C(=N/NC(=S)Nc1cccc(Cl)c1)c1ccccn1
active: [1]; [7] 78% | [1]; [8] 97% | [1]; at 50.0 µM 79% | [2]; [7] 91% | [2]; [8] 97% | [2]; at 50.0 µM 86.7% | [3]; [7] 85% | [3]; [8] 97% | [3]; at 50.0 µM 87% | [4]; [7] 81% | [4]; [8] 96% | [4]; at 50.0 µM 88.2% | [5]; [7] 82% | [5]; [8] 96% | [5]; at 50.0 µM 90% | [6]; [7] 91% | [6]; [8] 97% | [6]; at 50.0 µM 90.1%

O=C(O)CCC12CCCCC1=NC1(CCCCC1)NC2=O (configuration not stated)
inactive: [1]; [7] 2% | [1]; [8] 6% | [1]; at 50.0 µM 10.6% | [2]; [7] -2% | [2]; [8] -1% | [2]; at 50.0 µM 44.6% | [3]; [7] 3% | [3]; [8] 4% | [4]; [7] 4% | [4]; [8] 3% | [4]; at 50.0 µM 18.1% | [5]; [7] 1% | [5]; [8] 2% | [5]; at 50.0 µM 67% | [6]; [7] 1% | [6]; [8] 7% | [6]; at 50.0 µM 55.6%
active: [3]; at 50.0 µM 72.7%

CC(C)NC(=O)OCCS(=O)c1c(Cl)c(Cl)nn1C (configuration not stated)
active: [1]; at 50.0 µM 98.8% | [2]; at 50.0 µM 99.2% | [4]; at 50.0 µM 97.7% | [5]; [8] 75% | [5]; at 50.0 µM 97% | [6]; at 50.0 µM 99%
inactive: [1]; [7] -15% | [1]; [8] 62% | [2]; [7] 11% | [2]; [8] 37% | [3]; [7] -5% | [3]; [8] 53% | [3]; at 50.0 µM 42.4% | [4]; [7] 1% | [4]; [8] 20% | [5]; [7] -4% | [6]; [7] -7% | [6]; [8] 56%

O=c1ccc([N+](=O)[O-])c[nH]1.[Ag]
active: [1]; [7] 98% | [1]; [8] 98% | [1]; at 50.0 µM 99.5% | [2]; [7] 99% | [2]; [8] 99% | [2]; at 50.0 µM 99.3% | [3]; [7] 99% | [3]; [8] 98% | [3]; at 50.0 µM 99.1% | [4]; [7] 98% | [4]; [8] 100% | [4]; at 50.0 µM 98.2% | [5]; [7] 98% | [5]; [8] 98% | [5]; at 50.0 µM 98.3% | [6]; [7] 98% | [6]; [8] 97% | [6]; at 50.0 µM 99%

Cc1ccc(NN(C)c2ccc(C)cc2)cc1
inactive: [1]; [7] -4% | [1]; [8] 2% | [1]; at 50.0 µM 34.3% | [2]; [7] -1% | [2]; [8] -8% | [2]; at 50.0 µM 16.1% | [3]; [7] -4% | [3]; [8] -10% | [3]; at 50.0 µM -11.4% | [4]; [7] 5% | [4]; [8] -4% | [4]; at 50.0 µM 13.4% | [5]; [7] 9% | [5]; [8] 18% | [5]; at 50.0 µM 27.6% | [6]; [7] -3% | [6]; [8] 1% | [6]; at 50.0 µM 3.1%

O=C1CSC(c2ccc(Cl)cc2)N1c1ccc(-c2ccc(-n3c(-c4ccccc4)nc4ccccc4c3=O)cc2)cc1 (configuration not stated)
inactive: [1]; [7] -6% | [1]; at 50.0 µM 69.4% | [2]; [7] 2% | [2]; [8] 63% | [2]; at 50.0 µM 47.2% | [3]; [7] 9% | [3]; [8] 65% | [4]; [7] -11% | [4]; [8] 50% | [4]; at 50.0 µM 26.9% | [5]; [7] -4% | [6]; [7] -10%
active: [1]; [8] 84% | [3]; at 50.0 µM 84.2% | [5]; [8] 95% | [5]; at 50.0 µM 84.8% | [6]; [8] 94% | [6]; at 50.0 µM 87.5%

CN(C)C(=S)N/N=C/c1ccccn1
active: [1]; [7] 94% | [1]; [8] 98% | [1]; at 50.0 µM 98.7% | [2]; [7] 95% | [2]; [8] 98% | [2]; at 50.0 µM 98.9% | [3]; [7] 95% | [3]; [8] 99% | [3]; at 50.0 µM 98.4% | [4]; [7] 95% | [4]; [8] 99% | [4]; at 50.0 µM 98.3% | [5]; [7] 95% | [5]; [8] 97% | [5]; at 50.0 µM 99% | [6]; [7] 95% | [6]; [8] 98% | [6]; at 50.0 µM 98.8%

N#CC(C(=O)C(=O)Nc1ccc(Cl)c(Cl)c1)c1c(Cl)cccc1Cl (configuration not stated)
inactive: [1]; [7] -1% | [1]; [8] 4% | [1]; at 50.0 µM 25.9% | [2]; [7] -2% | [2]; [8] -10% | [2]; at 50.0 µM 3.15% | [3]; [7] -1% | [3]; [8] -1% | [3]; at 50.0 µM 2.95% | [4]; [7] 4% | [4]; [8] -4% | [4]; at 50.0 µM 43% | [5]; [7] -1% | [5]; [8] -1% | [5]; at 50.0 µM -3.2% | [6]; [7] -2% | [6]; [8] -5% | [6]; at 50.0 µM 31.4%

O=Cc1ccc2cc(Cl)ccc2n1
inactive: [1]; [7] -156% | [1]; [8] -135% | [1]; at 50.0 µM -14.9% | [2]; [7] -48% | [2]; [8] -55% | [2]; at 50.0 µM 18.4% | [3]; [7] -63% | [3]; [8] -63% | [3]; at 50.0 µM 10% | [4]; [7] -50% | [4]; [8] -67% | [4]; at 50.0 µM 46.6% | [5]; [7] -71% | [5]; [8] -83% | [5]; at 50.0 µM -14.4% | [6]; [7] -138% | [6]; [8] -111% | [6]; at 50.0 µM 2.55%
